For 34 compounds, Potency and viability (% of DMSO) results are on record in PubChem BioAssay (NCATS).

Molecules are shown by their SMILES. Inconclusive results are not listed. Unmarked numbers belong to inactive results. Activity calls are given as the source filed them. The call rests on the fitted dose curve; in most records, active means well fitted cell-killing curve with a large enough effect; inconclusive means small, poorly fitted or top-dose-only effect, or effect the other way; inactive means no such curve, though single readings can be large or run the other way.
Potency means the concentration at half of the fitted maximal effect.

The nature of the first experiment: Quantitative High-Throughput drug screen in 47 multiple myeloma cell lines against the NCATS MIPE library collection: JIM1_ECACC cell viability assay (AID 1918964). Conditions: JIM1 myeloma viability, CellTiter-Glo ATP luminescence, 48 h; series mostly up to 45.8 µM. In a few lines:
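Inhibition of cell viability is measured here. Each line was plated at 500 cells per well, treated with MIPE 4.0 drugs, kept 48 hours at 37C, then assayed for ATP content by CellTiter-Glo luminescence.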
`O=C(Nc1ncc(-c2cc(C(F)F)nn2-c2c(Cl)cccc2Cl)s1)C1CC1`: the Potency was 0.166 µM (active).
`Cc1[nH]nc2ccc(-c3cncc(OC[C@@H](N)Cc4ccccc4)c3)cc12`: the Potency is 1.87 µM (active).
On the same count and under the same terms, with `Nc1ncnc2c1c(-c1cccc(OCc3ccccc3)c1)cn2C1CC(CN2CCCC2)C1` (stereo not given) the figure was 0.296 µM (active); with `COc1cc(C)c(Sc2cnc(NC(=O)c3ccc(CNC(C)C(C)C)cc3)s2)cc1C(=O)N1CCN(C(C)=O)CC1` (stereo not given), “inactive”; with `COc1cc2c(Oc3ccc(-c4cnc(Nc5ccc(F)cc5)n(C)c4=O)cc3F)ccnc2cc1OCCCN1CCOCC1`, 1.18 µM (active).
Still for that read-out and setting: with `C[C@@H]1COC(Nc2ccc3ncnc(Nc4ccc(OCc5nccs5)c(Cl)c4)c3c2)=N1` the figure was 13.2 µM (active).
On the same count and under the same terms, with `COc1cc2c(NC3CCN(C(C)C)CC3)nc(C3CCCCC3)nc2cc1OCCCN1CCCC1` the figure was 23.5 µM (active).
`Cc1cc(C(=O)N2CCN(c3cccc(Cl)c3)CC2)n(-c2ccccc2)n1`: the Potency is 0.0118 µM (active).
As for `O=C(Cc1ccc(-c2ccc(OCCN3CCOCC3)cc2)cn1)NCc1ccccc1`, the Potency is 0.0074 µM (active).
Still for that read-out and setting: with `Cn1cc(-c2[nH]c3cc(NC(=O)[C@H](N)C4CCCCC4)cc4c3c2C=NNC4=O)cn1` the figure was 0.296 µM (active); with `CNC(=O)c1ccccc1Nc1nc(Nc2ccc(N3CCOCC3)cc2OC)ncc1Cl`, 0.105 µM (active); with `CC(C)c1ccccc1Cc1cc(C(=O)Nc2ccc(S(=O)(=O)c3ccccc3C(C)(C)C)cc2)c(O)c(O)c1O`, “inactive”.
As to `Nc1ccn([C@@H]2O[C@H](CO)[C@H](O)C2(F)F)c(=O)n1`, the Potency was 0.105 µM (active).
Still for that read-out and setting: the value for `O=C(CCCCCCC(=O)Nc1ccc([C@H]2O[C@@H](CSc3nc(-c4ccccc4)c(-c4ccccc4)o3)C[C@@H](c3ccc(CO)cc3)O2)cc1)NO` was “inactive”; that for `CCS(=O)(=O)c1cccc(-c2cc(C(=O)NC3CCN(C)CC3)c(C)c3[nH]c4ncc(C)cc4c23)c1` was 0.935 µM (active); that for `COc1cc2ncnc(Nc3ccc(F)c(Cl)c3)c2cc1NC(=O)C=CCN1CCCCC1` was 10.5 µM (active).
Regarding `C#Cc1cccc(Nc2ncnc3cc(OC)c(OCCCCCCC(=O)NO)cc23)c1`, the Potency was 0.0662 µM (active).
On the same count and under the same terms, the value for `CC=C1NC(=O)[C@H]2CSSCCC=C[C@H](CC(=O)N[C@H](C(C)C)C(=O)N2)OC(=O)[C@H](C(C)C)NC1=O` was 0.0093 µM (active); that for `O=c1[nH]nc(Sc2ncc([N+](=O)[O-])s2)n1-c1ccc2c(c1)OCCO2` was 5.9 µM (active).
Still for that read-out and setting: with `CC[C@@]1(O)C(=O)OCc2c1cc1n(c2=O)Cc2cc3cc(O)ccc3nc2-1` the figure was 0.235 µM (active); with `COc1ccc(-c2cc3c(C)nc(N)nc3n(C3CCC(OCCO)CC3)c2=O)cn1` (stereo not given), 0.0074 µM (active); with `OCc1ccc(-c2ccc(-c3ccc(CO)s3)o2)s1`, “inactive”.
Same read-out and setting: with `CN1CCN(c2cc(C(=O)Nc3ccc4c(c3)-c3c(c(C(N)=O)nn3-c3ccc(F)cc3)CC4)c(Cl)cn2)CC1` the figure was 8.33 µM (active); with `Cc1cnc(Nc2ccc(F)cc2Cl)nc1-c1c[nH]c(C(=O)N[C@H](CO)c2cccc(Cl)c2)c1`, 7.43 µM (active).
On to `COc1ccc(CC2c3cc(OC)c(OC)cc3CC[N+]2(C)CCC(=O)OCCCCCOC(=O)CC[N+]2(C)CCc3cc(OC)c(OC)cc3C2Cc2ccc(OC)c(OC)c2)cc1OC` (stereo not given), for which the viability (% of DMSO) is 83.6% [at 5.15 µM].
On to `CN(C)CC=CC(=O)Nc1cc2c(Nc3ccc(F)c(Cl)c3)ncnc2cc1O[C@H]1CCOC1`, for which the Potency is 2.96 µM (active).
Consider `CC(C)c1cc(C(=O)N2Cc3ccc(CN4CCN(C)CC4)cc3C2)c(O)cc1O`, for which the Potency is 0.0743 µM (active).
On the same count and under the same terms, with `Clc1cccc(-c2nnnn2Cc2cccnc2)c1Cl` the entry was “inactive”; with `N#CCNC(=O)c1ccc(-c2ccnc(Nc3ccc(N4CCOCC4)cc3)n2)cc1`, “inactive”.
As to `Nc1ncnc2c1c(-c1cnc3[nH]ccc3c1)nn2C1CCCC1`, the Potency is 0.526 µM (active).
Turning to `NC1(Cc2ccc(Cl)cc2)CCN(c2ncnc3[nH]ccc23)CC1`, the Potency is 2.96 µM (active).
For `COc1ccc2c(c1)CC[C@@H](CN(C)CC(=O)O)[C@H]2c1ccccc1`, the Potency was 0.372 µM (active).
As for `Nc1cc(C(F)(F)F)c(-c2cc(N3CCOCC3)nc(N3CCOCC3)n2)cn1`, the Potency is 0.0469 µM (active).
On the same count and under the same terms, with `COc1cccc2c(NCc3ccccc3)nc(-n3c(N)nc4ccccc43)nc12` the figure was 1.87 µM (active).

Another experiment can be described thus: Quantitative High-Throughput drug screen in 47 multiple myeloma cell lines against the NCATS MIPE library collection: INA6_PLB cell viability assay (AID 1918965; further: nearly all actives have a fitted effect of over 55% in size). The conditions noted are these: INA6 myeloma viability, CellTiter-Glo ATP luminescence, 48 h; series mostly up to 45.8 µM. In a few lines:
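Relative luminescence from CellTiter-Glo served as the viability signal, referenced to DMSO-treated (100%) and cell-free medium (0%) controls. Treatment lasted 48 hours at 37C with 500 cells per well.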
(In general: In ATP-based viability assays light output follows the ATP content of the culture.)
`O=C(Nc1ncc(-c2cc(C(F)F)nn2-c2c(Cl)cccc2Cl)s1)C1CC1`: the Potency was 0.296 µM (active).
Same read-out and setting: with `Cc1[nH]nc2ccc(-c3cncc(OC[C@@H](N)Cc4ccccc4)c3)cc12` the figure was 0.935 µM (active); with `Nc1ncnc2c1c(-c1cccc(OCc3ccccc3)c1)cn2C1CC(CN2CCCC2)C1` (stereo not given), 6.62 µM (active); with `COc1cc(C)c(Sc2cnc(NC(=O)c3ccc(CNC(C)C(C)C)cc3)s2)cc1C(=O)N1CCN(C(C)=O)CC1` (stereo not given), 18.7 µM (active).
Still for that read-out and setting: the value for `COc1cc2c(Oc3ccc(-c4cnc(Nc5ccc(F)cc5)n(C)c4=O)cc3F)ccnc2cc1OCCCN1CCOCC1` was 14.8 µM (active); that for `COc1cc2c(NC3CCN(C(C)C)CC3)nc(C3CCCCC3)nc2cc1OCCCN1CCCC1` was 3.72 µM (active).
In the case of `Cc1cc(C(=O)N2CCN(c3cccc(Cl)c3)CC2)n(-c2ccccc2)n1`, the Potency is 0.418 µM (active).
For `Cn1cc(-c2[nH]c3cc(NC(=O)[C@H](N)C4CCCCC4)cc4c3c2C=NNC4=O)cn1`, the Potency is 0.209 µM (active).
For the compound `CC(C)c1ccccc1Cc1cc(C(=O)Nc2ccc(S(=O)(=O)c3ccccc3C(C)(C)C)cc2)c(O)c(O)c1O`, the Potency was 5.26 µM (active).
Regarding `Nc1ccn([C@@H]2O[C@H](CO)[C@H](O)C2(F)F)c(=O)n1`, the Potency was 0.0526 µM (active).
The same measure, in the same setting: the value for `O=C(CCCCCCC(=O)Nc1ccc([C@H]2O[C@@H](CSc3nc(-c4ccccc4)c(-c4ccccc4)o3)C[C@@H](c3ccc(CO)cc3)O2)cc1)NO` was 5.26 µM (active).
Same read-out and setting: the value for `COc1cc2ncnc(Nc3ccc(F)c(Cl)c3)c2cc1NC(=O)C=CCN1CCCCC1` was 3.72 µM (active).
Turning to `CC=C1NC(=O)[C@H]2CSSCCC=C[C@H](CC(=O)N[C@H](C(C)C)C(=O)N2)OC(=O)[C@H](C(C)C)NC1=O`, the Potency is 0.0132 µM (active).
Same read-out and setting: with `CC[C@@]1(O)C(=O)OCc2c1cc1n(c2=O)Cc2cc3cc(O)ccc3nc2-1` the figure was 0.0166 µM (active); with `COc1ccc(-c2cc3c(C)nc(N)nc3n(C3CCC(OCCO)CC3)c2=O)cn1` (stereo not given), 0.148 µM (active); with `OCc1ccc(-c2ccc(-c3ccc(CO)s3)o2)s1`, 2.64 µM (active).
On the same count and under the same terms, with `CN1CCN(c2cc(C(=O)Nc3ccc4c(c3)-c3c(c(C(N)=O)nn3-c3ccc(F)cc3)CC4)c(Cl)cn2)CC1` the figure was 1.05 µM (active); with `Cc1cnc(Nc2ccc(F)cc2Cl)nc1-c1c[nH]c(C(=O)N[C@H](CO)c2cccc(Cl)c2)c1`, 9.35 µM (active).
With `CN(C)CC=CC(=O)Nc1cc2c(Nc3ccc(F)c(Cl)c3)ncnc2cc1O[C@H]1CCOC1`, the Potency is 2.09 µM (active).
Still for that read-out and setting: with `CC(C)c1cc(C(=O)N2Cc3ccc(CN4CCN(C)CC4)cc3C2)c(O)cc1O` the figure was 0.118 µM (active).
The same measure, in the same setting: with `Clc1cccc(-c2nnnn2Cc2cccnc2)c1Cl` the entry was “inactive”; with `N#CCNC(=O)c1ccc(-c2ccnc(Nc3ccc(N4CCOCC4)cc3)n2)cc1`, 1.32 µM (active).
Still for that read-out and setting: the value for `Nc1ncnc2c1c(-c1cnc3[nH]ccc3c1)nn2C1CCCC1` was 0.209 µM (active); that for `COc1ccc2c(c1)CC[C@@H](CN(C)CC(=O)O)[C@H]2c1ccccc1` was 2.96 µM (active).
Take `Nc1cc(C(F)(F)F)c(-c2cc(N3CCOCC3)nc(N3CCOCC3)n2)cn1`: the Potency is 1.32 µM (active).
Same read-out and setting: with `COc1cccc2c(NCc3ccccc3)nc(-n3c(N)nc4ccccc43)nc12` the figure was 3.72 µM (active).
